Assay results published in PubChem BioAssay AID1159580 (chemical genetic matrix, 2015).
“And” between values parts separate entries of the source, which are not always exact repeats. Equal entries are not always repeated. The whole screen tested about 5,500 compounds, of which about 2,000 (36%) were called active. Another 18% or so got no clear call; they are omitted. Rule as the data show it: active = normalized growth mostly below about 0.91 (no sharp cut-off); inconclusive = no clear call, values can overlap the other calls; inactive = mostly above about 0.92. Some of the results follow.

Assay: chemical genetic growth profiling, strain panel (AID 1159580);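 also: tested at 20 µM; growth read once vehicle control cultures reached saturation at 30 °C; 1 = growth at the plate median or of vehicle wells; lower values mean less growth of the strain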
Conditions: S. cerevisiae deletion strains, growth OD

Measured: normalized growth

CC(C)NCC(O)c1ccc(O)c(O)c1 (stereo not given)
inactive: locus YAL013W, strain DEP1, hits give low values 1.01 | locus YAL021C, strain ccr4, hits give low values 0.994 | locus YAL026C, strain drs2, hits give low values 0.994 | locus YAL030W, strain snc1, hits give low values 0.996 | locus YAL040C, strain CLN3, hits give low values 1 and 1.06 | locus YBL061C, strain skt5, hits give low values 0.99 | locus YBR009C, strain hhf1, hits give low values 0.995 | locus YBR021W, strain FUR4, hits give low values 1.01 | locus YBR023C, strain chs3, hits give low values 0.982 | locus YBR171W, strain sec66, hits give low values 0.979 | locus YBR229C, strain ROT2, hits give low values 1.02 | locus YBR231C, strain swc5, hits give low values 0.997 | locus YBR279W, strain paf1, hits give low values 0.973 | locus YCL011C, strain gbp2, hits give low values 0.978 | locus YCL016C, strain dcc1, hits give low values 0.951 | locus YCL029C, strain bik1, hits give low values 1 | locus YCL061C, strain MRC1 (second series), hits give low values 0.995 and 0.99 | locus YCL061C, strain MRC1, hits give low values 0.985 | locus YCL069W, strain vba3, hits give low values 1 | locus YCR088W, strain abp1, hits give low values 0.99 | locus YDL005C, strain med2, hits give low values 0.997 | locus YDL035C, strain GPR1, hits give low values 1.02 | locus YDL040C, strain nat1, hits give low values 1.01 | locus YDL074C, strain BRE1, hits give low values 1.03 | locus YDL101C, strain DUN1, hits give low values 1.01 | locus YDL185W, strain tfp1, hits give low values 0.984 | locus YDL192W, strain arf1, hits give low values 1 | locus YDR001C, strain nth1, hits give low values 0.992 | locus YDR069C, strain doa4, hits give low values 1.02 | locus YDR101C, strain arx1, hits give low values 1.02 | locus YDR137W, strain rgp1, hits give low values 1 | locus YDR150W, strain NUM1, hits give low values 1.02 and 0.999 | locus YDR159W, strain sac3, hits give low values 1.01 | locus YDR162C, strain NBP2, hits give low values 1 | locus YDR195W, strain ref2 0.992 | locus YDR297W, strain sur2, hits give low values 0.99 | locus YDR318W, strain mcm21, hits give low values 0.996 | locus YDR334W, strain swr1, hits give low values 0.982 | locus YDR335W, strain msn5, hits give low values 0.992 | locus YDR363W, strain ESC2, hits give low values 1.02 and 0.978 | locus YDR388W, hits give low values 0.994 | locus YDR392W, strain spt3, hits give low values 0.912 | locus YDR502C, strain sam2, hits give low values 0.999 | locus YEL003W, strain gim4, hits give low values 1.01 | locus YEL037C, strain rad23, hits give low values 0.993 | locus YEL061C, strain CIN8 (second series), hits give low values 0.994 | locus YEL061C, strain CIN8, hits give low values 1.01 | locus YER002W, strain NOP16, hits give low values 0.997 and 0.956 | locus YER015W, strain faa2, hits give low values 0.995 | locus YER016W, strain bim1, hits give low values 1.01 | locus YER110C, hits give low values 0.997 | locus YER111C, strain swi4, hits give low values 0.985 | locus YER155C, strain BEM2 (second series), hits give low values 0.989 | locus YER155C, strain BEM2, hits give low values 1.01 | locus YER167W, strain BCK2, hits give low values 0.992 | locus YFR010W, strain ubp6, hits give low values 0.992 | locus YGL078C, strain dbp3, hits give low values 0.995 | locus YGL086W, strain mad1, hits give low values 0.994 | locus YGL167C, strain pmr1, hits give low values 0.989 | locus YGL173C, strain kem1, hits give low values 0.999 | locus YGL227W, strain vid30, hits give low values 0.99 | locus YGL240W, strain doc1, hits give low values 0.982 | locus YGL248W, strain PDE1, hits give low values 1.01 | locus YGL253W, strain hxk2, hits give low values 0.999 | locus YGR078C, strain PAC10, hits give low values 1.02 and 0.98 | locus YGR135W, strain pre9, hits give low values 0.993 | locus YGR229C, strain SMI1, hits give low values 1.01 | locus YGR252W, strain gcn5, hits give low values 0.936 | locus YHR013C, strain ard1, hits give low values 0.976 | locus YHR027C, strain rpn1, hits give low values 0.997 | locus YHR030C, strain SLT2, hits give low values 1.01 and 0.977 | locus YHR079C, strain IRE1 (second series), hits give low values 1 | locus YHR079C, strain IRE1, hits give low values 0.993 | locus YHR094C, strain hxt1, hits give low values 0.987 | locus YHR129C, strain ARP1, hits give low values 1.01 | locus YHR142W, strain chs7, hits give low values 0.965 | locus YHR200W, strain rpn10, hits give low values 1 | locus YIL066C, strain RNR3, hits give low values 1.01 | locus YIL073C, strain SPO22, hits give low values 1.05 | locus YIL125W, strain kgd1, hits give low values 0.99 | locus YIR030C, strain dcg1, hits give low values 1.01 | locus YJL092W, strain hpr5, hits give low values 0.985 | locus YJL095W, strain BCK1 (second series), hits give low values 0.995 | locus YJL095W, strain BCK1, hits give low values 1.03 and 0.991 | locus YJL115W, strain asf1, hits give low values 0.995 | locus YJL129C, strain trk1, hits give low values 0.979 | locus YJL134W, strain LCB3, hits give low values 1.02 | locus YJL154C, strain vps35, hits give low values 0.995 | locus YJL164C, strain tpk1, hits give low values 0.998 | locus YJL166W, strain qcr8, hits give low values 0.972 | locus YJL168C, strain set2, hits give low values 0.984 | locus YJL187C, strain SWE1 (second series), hits give low values 1.01 | locus YJL187C, strain SWE1, hits give low values 1 | locus YJR043C, strain POL32, hits give low values 1.01 | locus YJR066W, strain TOR1, hits give low values 0.944
